Reference: PubChem BioAssay (EPA / NIEHS)
Calls of active or inactive are those of the source. The calls were made as follows: active = hit-call score of the fitted dose curve at least 0.9, where 1 is the maximum; inactive = score below 0.9.

test: ATG_GATA_CIS: Attagene CIS-FACTORIAL HepG2 Assay for human GATA Binding Protein (AID 2282944); details: HepG2 GATA cis-element reporter, Attagene multiplex mRNA; actives raise or lower the signal
Summary of the method: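 DMSO serves as negative control and baseline for bidirectional fitting of reporter mRNA changes. HepG2 cells bearing transiently transfected cis-promoter reporters were exposed 24 h; transcripts detected via RT-PCR and capillary electrophoresis.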

Structure (SMILES) | outcome
Cn1c(=O)cc(Oc2ccc(F)cc2F)c2cnc(NCC(C)(C)O)nc21 | inactive
CC(C)CC(C)(O)C#CC(C)(O)CC(C)C (configuration not stated) | inactive
CC(C)=CCC/C(C)=C\CO | inactive
Cc1ccc(S(=O)(=O)O)cc1C | inactive
CC(=O)c1ccc2c(c1)[C@H](NC(=O)c1ccc(F)cc1)[C@@H](O)C(C)(C)O2 | inactive
C=CCCCCCCCCC(=O)O | inactive
O=C(O)c1cccc(Oc2ccccc2)c1 | inactive
C1N2CN3CN1CN(C2)C3 | inactive
CC1=CC(=O)CC(C)(C)C1 | inactive
CNS(=O)(=O)c1cc(C(=O)N2CCC(CCN3C4CCC3CC(n3c(C)nc5ccccc53)C4)(c3cccc(F)c3)CC2)c(Cl)cc1F (configuration not stated) | inactive
O=C(O)CCN(C1(C(=O)NO)CCCC1)S(=O)(=O)c1ccc(Oc2ccc(F)cc2)cc1 | inactive
On1ccccc1=S | inactive
CCn1nc(Cc2ccccc2)cc1C1CCN(C[C@H]2C[C@H](N(C)[C@@H](C(=O)O)C(C)C)C[C@@H]2c2cccc(F)c2)CC1 | inactive

test: ATG_GLI_CIS: Attagene CIS-FACTORIAL HepG2 Assay for human Zinc Finger Protein GLI1 (AID 2282945); details: HepG2, Attagene cis-factorial reporter mRNA, GLI element; actives raise or lower the signal
Summary of the method: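 Transiently transfected HepG2 cells report endogenous transcription factor activity via cis-element-driven reporter units. After 24 h compound exposure, reporter mRNA was measured by RT-PCR with capillary electrophoresis; bidirectional fitting against DMSO baseline.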

Structure (SMILES) | outcome | AC50
O=C(O)CC(O)C(=O)O (configuration not stated) | inactive | 
CC(C)=CCCC(C)=CC=O | inactive | 
C=CC(=C)CCC=C(C)C | inactive | 
CC[C@H]1OC(=O)[C@H](C)[C@@H](O[C@H]2C[C@@](C)(OC)[C@@H](O)[C@H](C)O2)[C@H](C)[C@@H](O[C@@H]2O[C@H](C)C[C@H](N(C)C)[C@H]2O)[C@](C)(O)C[C@@H](C)C(=O)[C@H](C)[C@@H](O)[C@]1(C)O | inactive | 
O=C1CCC(N2C(=O)c3ccccc3C2=O)C(=O)N1 (configuration not stated) | inactive | 
C[C@](N)(Cc1ccc(O)c(O)c1)C(=O)O | inactive | 
Nc1cccc(N)c1 | inactive | 
Cn1c(=O)c2c(ncn2C)n(C)c1=O | inactive | 
Nc1nc2ncc(CNc3ccc(C(=O)N[C@@H](CCC(=O)O)C(=O)O)cc3)nc2c(=O)[nH]1 | inactive | 
CC(=O)OCCC(C)C | inactive | 
O=P(OC(CCl)CCl)(OC(CCl)CCl)OC(CCl)CCl |  | 145 µM (active)
CCCC(=O)OCC | inactive | 
COc1cccc(-c2ccc(/C=C\CN3CCCCCC3)cc2Cl)c1 | inactive | 
O=C(OC[C@H]1O[C@@H](OC(=O)c2cc(O)c(O)c(OC(=O)c3cc(O)c(O)c(O)c3)c2)[C@H](OC(=O)c2cc(O)c(O)c(OC(=O)c3cc(O)c(O)c(O)c3)c2)[C@@H](OC(=O)c2cc(O)c(O)c(OC(=O)c3cc(O)c(O)c(O)c3)c2)[C@@H]1OC(=O)c1cc(O)c(O)c(OC(=O)c2cc(O)c(O)c(O)c2)c1)c1cc(O)c(O)c(OC(=O)c2cc(O)c(O)c(O)c2)c1 | inactive | 
CCOCCOCCOCCO | inactive | 
O=C(O)c1cccc(N(Cc2cccnc2)c2ccc(OC(F)F)c(OC(F)F)c2)c1 | inactive | 
Cn1c(=O)cc(Oc2ccc(F)cc2F)c2cnc(NCC(C)(C)O)nc21 | inactive | 
CC(C)CC(C)(O)C#CC(C)(O)CC(C)C (configuration not stated) | inactive | 
CC(C)=CCC/C(C)=C\CO | inactive | 
Cc1ccc(S(=O)(=O)O)cc1C | inactive | 
CC(=O)c1ccc2c(c1)[C@H](NC(=O)c1ccc(F)cc1)[C@@H](O)C(C)(C)O2 | inactive | 
C=CCCCCCCCCC(=O)O | inactive | 
O=C(O)c1cccc(Oc2ccccc2)c1 | inactive | 
C1N2CN3CN1CN(C2)C3 | inactive | 
CC1=CC(=O)CC(C)(C)C1 | inactive | 
CNS(=O)(=O)c1cc(C(=O)N2CCC(CCN3C4CCC3CC(n3c(C)nc5ccccc53)C4)(c3cccc(F)c3)CC2)c(Cl)cc1F (configuration not stated) | inactive | 
O=C(O)CCN(C1(C(=O)NO)CCCC1)S(=O)(=O)c1ccc(Oc2ccc(F)cc2)cc1 | inactive | 
On1ccccc1=S | inactive | 
CCn1nc(Cc2ccccc2)cc1C1CCN(C[C@H]2C[C@H](N(C)[C@@H](C(=O)O)C(C)C)C[C@@H]2c2cccc(F)c2)CC1 | inactive | 
